Data: PubChem BioAssay (EPA / NIEHS)
Records with an inconclusive call do not appear. The source made the active and inactive calls. How the source made its calls, unless noted: active means hit-call score of the fitted dose curve at least 0.9, where 1 is the maximum; inactive means score below 0.9.

What was measured:
[1] = CCTE_Shafer_MEA_dev_active_electrodes_number: CCTE's Neural Network Formation Assay for Number of Active Electrodes, Shafer Lab (AID 2284040; active means hit-call score of the fitted dose curve at least 0.9, where 1 is the maximum;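 on AC50: potency for loss of active electrodes versus DMSO so lower counts are hits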)
Outline: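 Rat cortical primary cultures, 1.5 x 10^5 cells/well, PEI-coated MEA, laminin drop. Continuous exposure DIV 0–12; full media/compound change DIV 5, 9. Readout: electrodes with mean firing ≥5 spikes/min; AUC across days; loss vs DMSO.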

[2] = CCTE_Shafer_MEA_dev_burst_rate: CCTE's Neural Network Formation Assay for Burst Rate, Shafer Lab (AID 2284042)
Outline: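 Cells plated, treated day 0; recorded DIV 5, 7, 9, 12; fed and re-treated DIV 5, 9. Endpoint: bursts per recording time, active-electrode well mean, trapezoidal AUC, fitted in decreasing direction against DMSO baseline.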

[3] = CCTE_Shafer_MEA_dev_bursting_electrodes_number: CCTE's Neural Network Formation Assay for Number of Bursting Electrodes, Shafer Lab (AID 2284043; active means hit-call score of the fitted dose curve at least 0.9, where 1 is the maximum;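 on AC50: potency is for loss of bursting electrodes relative to DMSO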)
Outline: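 Primary rat cortical neurons plated on 16-electrode MEA wells, exposed from day 0 with compound renewed at DIV 5 and 9. Electrodes bursting ≥1 burst per 2 min counted on days 5, 7, 9 and 12; trapezoidal AUC across days, fitted for loss versus DMSO.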

[4] = CCTE_Shafer_MEA_dev_burst_duration_mean: CCTE's Neural Network Formation Assay for Mean Burst Duration, Shafer Lab (AID 2284045);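 on AC50: curve fitted for loss meaning shorter burst duration than DMSO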
Outline: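 Primary rat cortical neurons on 48-well 16-electrode MEA plates, exposed from day 0 with renewal at DIV 5 and 9; spontaneous activity recorded on days 5, 7, 9, 12. Well-mean burst duration across bursting electrodes, collapsed as trapezoidal AUC; DMSO baseline.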

[5] = CCTE_Shafer_MEA_dev_interburst_interval_mean: CCTE's Neural Network Formation Assay for Mean Interburst Interval, Shafer Lab (AID 2284046);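 further: well-mean interburst interval of bursting electrodes as AUC over four recording days; curve fitted for decrease in interburst interval relative to DMSO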
Outline: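 Developing rat cortical networks on 48-well MEAs receive compound from the day of plating. Burst intervals from each active electrode are averaged per well, and AUC over the recording days is fitted in the negative direction against DMSO.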

[6] = CCTE_Shafer_MEA_dev_inter_network_spike_interval_mean: CCTE's Neural Network Formation Assay for Mean Inter-network Spike Interval, Shafer Lab (AID 2284047)
Outline: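 Rat cortical cultures, 1.5 x 10^5 cells/well on 48-well MEA plates; continuous exposure days 0–12, medium and compound refreshed DIV 5, 9. Mean time between consecutive network-spike peaks; AUC across DIV 5/7/9/12; DMSO baseline, negative fitting direction.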

[7] = CCTE_Shafer_MEA_dev_network_spike_number: CCTE's Neural Network Formation Assay for Number of Network Spikes, Shafer Lab (AID 2284048);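 on AC50: fit as a loss of signal meaning fewer network spikes than DMSO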
Outline: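 Primary rat cortical neurons on PEI/laminin 48-well MEA plates, dosed from plating day 0 for 12 days, renewed at DIV 5 and 9. Network spike counts recorded DIV 5, 7, 9, 12, collapsed as trapezoidal AUC; DMSO baseline.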

[8] = CCTE_Deisenroth_AIME_384WELL_CTox_Active: Cytotoxicity Assessment (CTOX) in CCTE's 384-well Estrogen Receptor Transactivation Assay with AIME metabolic competence (metabolism positive), Deisenroth Lab (AID 2284037; active means hit-call score of the fitted dose curve at least 0.9, where 1 is the maximum;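 further: chemicals first conditioned 2 h by alginate-bound induced rat liver S9 before cells; activity means signal loss indicating cell death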)
Outline: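 Chemicals pre-incubated 2 hours with alginate-immobilised phenobarbital/beta-naphthoflavone-induced male Sprague Dawley rat liver S9, then conditioned medium applied 24 hour to VM7Luc4E2 cells. Viability by fluorogenic protease substrate; 10-point series 0.002 - 200 uM.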

[9] = molecular target: Estrogen receptor (Homo sapiens) (UniProt P03372); test: CCTE_Deisenroth_AIME_384WELL_LUC_Inactive: CCTE's 384-well Estrogen Receptor Transactivation Assay without AIME metabolic competence (ERTA luciferase; metabolism negative), Deisenroth Lab (AID 2284038; active means hit-call score of the fitted dose curve at least 0.9, where 1 is the maximum;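 further: VM7Luc4E2 breast cells given medium preincubated 2 h with S9-free microspheres; hits raise estrogen receptor luciferase signal so potencies reflect agonists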)
Outline: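 Chemicals (10-point series, 0.002 - 200 uM) were incubated 2 hours with alginate-water microsphere lids lacking S9, then the conditioned medium was transferred to VM7Luc4E2 breast cells for 24 hour. Luciferase induction was read by bioluminescence, fitted upward relative to 17beta-estradiol.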

[10] = CCTE_Deisenroth_AIME_384WELL_CTox_Inactive: Cytotoxicity Assessment (CTOX) in CCTE's 384-well Estrogen Receptor Transactivation Assay without AIME metabolic competence (metabolism negative), Deisenroth Lab (AID 2284039; active means hit-call score of the fitted dose curve at least 0.9, where 1 is the maximum;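 further: cell viability via live-cell protease substrate cleaved to fluorescent probe; cells exposed 24 h to medium preincubated 2 h with alginate-water beads without S9; loss of fluorescence signal means loss of viability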)
Outline: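 Metabolism-negative arm: chemicals (10-point, 0.002 - 200 uM) preincubated 2 h with alginate-water lids, medium moved onto VM7Luc4E2 cells for 24 h. Fluorescent live-cell protease readout; bidirectional curve fit.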

Measured: AC50

Chain of Estrogen receptor (Homo sapiens) (P03372 whole entry, looked up): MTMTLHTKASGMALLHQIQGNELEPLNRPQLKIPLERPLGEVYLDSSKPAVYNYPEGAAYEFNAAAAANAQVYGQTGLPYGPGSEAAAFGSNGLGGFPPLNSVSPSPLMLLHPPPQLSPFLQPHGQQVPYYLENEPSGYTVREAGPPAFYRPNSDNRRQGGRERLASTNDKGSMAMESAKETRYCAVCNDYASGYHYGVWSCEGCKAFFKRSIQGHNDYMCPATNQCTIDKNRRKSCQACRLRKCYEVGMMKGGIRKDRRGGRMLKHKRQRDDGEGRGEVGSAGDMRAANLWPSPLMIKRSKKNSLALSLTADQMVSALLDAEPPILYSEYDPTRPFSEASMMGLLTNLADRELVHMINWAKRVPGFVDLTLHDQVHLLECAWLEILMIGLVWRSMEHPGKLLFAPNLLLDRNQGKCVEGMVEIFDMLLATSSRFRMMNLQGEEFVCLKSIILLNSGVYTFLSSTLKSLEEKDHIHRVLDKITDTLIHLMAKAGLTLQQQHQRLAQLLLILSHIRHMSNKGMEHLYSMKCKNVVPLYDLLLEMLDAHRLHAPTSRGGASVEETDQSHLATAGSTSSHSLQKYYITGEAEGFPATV

NC(O)(C(F)(F)F)C(F)(F)F
not listed: [8] | [9] | [10]
inactive: all other assays above

NC(=O)C(F)(F)C(F)(F)C(F)(F)C(F)(F)C(N)=O
inactive: [1] | [2] | [4] | [5] | [6] | [7]

OC(O)C(F)(F)C(F)(F)F
inactive: [2] | [4] | [5] | [6] | [7]

CC(C)OC=O
inactive: [8] | [9] | [10]

OCC1CCCO1 (centres undefined)
inactive: [9]

NC(=O)C(F)(F)C(F)(F)C(F)(F)C(F)F
inactive: [2] | [4] | [5] | [6] | [7]

OCC(F)(F)C(F)(F)C(F)(F)C(F)(F)C(F)(F)C(F)(F)CO
active: [1] 0.65 µM
not listed: [8] | [9] | [10]
inactive: all other assays above

C=CC(=O)OCC(F)(F)C(F)(F)C(F)(F)COC(=O)C=C
inactive: [2] | [6]
active: [1] 4.25 µM | [3] 1.52 µM | [4] 3.86 µM | [5] 8.65 µM | [7] 1.18 µM

CCCCCCCC/C=C\CCCCCCCC(=O)OCC(O)CO (centres undefined)
inactive: [9] | [10]

CCN(CCO)S(=O)(=O)C(F)(F)C(F)(F)C(F)(F)C(F)(F)C(F)(F)C(F)(F)C(F)(F)C(F)(F)F
not listed: [8] | [9] | [10]
inactive: all other assays above

C=CC(=O)OCCC(F)(F)C(F)(F)C(F)(F)C(F)(F)F
not listed: [8] | [9] | [10]
inactive: all other assays above

CCCCOC(=O)C(C)O (centres undefined)
inactive: [8] | [9] | [10]

NC(=O)C(F)(F)C(F)(F)C(F)(F)F
inactive: [2] | [4] | [5] | [6] | [7]

FC(F)(F)C(F)(F)C(F)(F)C(F)(F)C(F)(F)C(F)(F)C(F)(F)CCI
not listed: [8] | [9] | [10]
inactive: all other assays above

OCC(O)CC(F)(F)C(F)(F)C(F)(F)C(F)(F)F (centres undefined)
not listed: [8] | [9] | [10]
inactive: all other assays above

CNS(=O)(=O)C(F)(F)C(F)(F)C(F)(F)C(F)(F)C(F)(F)C(F)(F)C(F)(F)C(F)(F)F
not listed: [8] | [9] | [10]
inactive: all other assays above

O=C(c1ccccc1)c1ccc(O)cc1O
inactive: [8]
active: [9] 40.3 µM

CO[Si](C)(CCC(F)(F)C(F)(F)C(F)(F)C(F)(F)C(F)(F)C(F)(F)F)OC
inactive: [2] | [4] | [5] | [6] | [7]

O=C1C=CC(=O)N1c1ccccc1
inactive: [8] | [9] | [10]

CCCCCCCC/C=C\CCCCCCCC(=O)N(C)CC(=O)O
active: [8] 124 µM
inactive: [10]

OCC(F)(F)C(F)(F)C(F)(F)CO
active: [4] 15 µM
not listed: [8] | [9] | [10]
inactive: all other assays above

CC(=O)CCC(C)C
inactive: [8] | [9] | [10]

OCC(F)(F)C(F)(F)C(F)(F)C(F)(F)C(F)(F)C(F)(F)C(F)(F)C(F)(F)CO
active: [1] 15 µM
not listed: [8] | [9] | [10]
inactive: all other assays above

Cc1ccc(O)c(-n2nc3ccccc3n2)c1
active: [9] 38.2 µM

CCOC(OCC)OCC
inactive: [8] | [9]

CC(C)(C)c1cc(Cc2cc(C(C)(C)C)c(O)c(C(C)(C)C)c2)cc(C(C)(C)C)c1O
inactive: [8] | [9]

O=S(=O)(O)CCC(F)(F)C(F)(F)C(F)(F)C(F)(F)C(F)(F)C(F)(F)C(F)(F)C(F)(F)F
inactive: [2] | [4] | [5] | [6] | [7]

CCN=C1C=CC(=C(c2ccc(N(CC)CC)cc2)c2ccc(N(CC)CC)cc2)c2ccccc21
active: [8] 59.1 µM | [10] 57.3 µM

O=S(=O)(O)CCC(F)(F)C(F)(F)C(F)(F)C(F)(F)F
not listed: [8] | [9] | [10]
inactive: all other assays above

O=C(O)C(F)(F)C(F)(F)C(F)(F)OC(F)(F)F
inactive: [2] | [4] | [5] | [6] | [7]

N#Cc1ccccc1O
inactive: [8] | [9] | [10]

OCCCCC(F)(F)C(F)(F)C(F)(F)C(F)(F)F
not listed: [8] | [9] | [10]
inactive: all other assays above
